This is an account of results in PubChem BioAssay.

A short description of assay [1]: stimulators of insulin release from INS-1E, primary screen, cell-based, 5 mM glucose, NPC library (AID 1117329;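 active = compound raises insulin release from rat beta cells at 5 mM glucose, no numeric limit stated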). The following applies: rat INS-1E insulin secretion, at 10 µM, hits give high values.
Assay [2] is described as follows: growth inhibition of GSK3B-pretreated HCT116 cells – cell-based, CellTiter-Glo, 0.2 to 20 µM (AID 1117336;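 active = compounds lowering colon cancer cell viability after pretreatment blocking the GSK3B kinase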). The following applies: HCT116 viability after GSK3B inhibitor, at 20 µM, hits give high values. (In general: Cellular ATP, detected with luciferase, serves as a proxy for viable cell number.)
Assay [3] can be described thus: inhibition of endothelial tube formation, primary screen, imaging, VEGF stimulated, CD31 staining, tube area, NPC library (AID 1117340;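 active = compound that reduces growth-factor-driven endothelial tube area in a mixed cell culture, no cutoff stated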). The following applies: VEGF-stimulated ADSC/ECFC co-culture, at 10 µM, hits give high values.
Assay [4] can be described thus: GLP1 release stimulators, primary, NCI-H716, NPC library (AID 1117341;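 active = compound raises GLP1 secretion from the human gut endocrine cells, with no numeric limit stated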). The following applies: NCI-H716 cells, at 10 µM, hits give high values.
The nature of assay [5]: HCT116 colon cancer cell growth inhibition, primary screen, CellTiter-Glo luminescence, NPC library (AID 1117342;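 active = compounds that lower survival of HCT116 colon cancer cells in the luminescence readout, no numeric limit stated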). The following applies: at 20 µM (top of the series).
Assay [6] in a line: reduced SW480 viability measured with CellTiter-Glo, NPC library, primary (AID 1117343;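 active = compounds that lower viability of the colon cancer cells in the luminescence readout, with no numeric limit stated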). The following applies: CellTiter-Glo luminescence; at 20 µM (top of the series).
The nature of assay [7]: NPC library primary testing for decreased DLD-1 cell viability via CellTiter-Glo (AID 1117346;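 active = compounds that lower survival of DLD-1 colon cancer cells in the luminescence readout, no cutoff given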). The following applies: DLD-1 viability, CellTiter-Glo luminescence; at 20 µM (top of the series).
Assay [8] deals with 6-phosphogluconate dehydrogenase, decarboxylating (Homo sapiens) (UniProt P52209). As to the kind of experiment: inhibition of human phosphogluconate dehydrogenase – biochemical, recombinant enzyme, NADPH absorbance, primary screen (AID 1159550). The following applies: recombinant 6PGD, NADPH absorbance 341 nm; at 10 µM; hits give high values.
Sequence of 6-phosphogluconate dehydrogenase, decarboxylating (Homo sapiens) (P52209 whole entry, looked up): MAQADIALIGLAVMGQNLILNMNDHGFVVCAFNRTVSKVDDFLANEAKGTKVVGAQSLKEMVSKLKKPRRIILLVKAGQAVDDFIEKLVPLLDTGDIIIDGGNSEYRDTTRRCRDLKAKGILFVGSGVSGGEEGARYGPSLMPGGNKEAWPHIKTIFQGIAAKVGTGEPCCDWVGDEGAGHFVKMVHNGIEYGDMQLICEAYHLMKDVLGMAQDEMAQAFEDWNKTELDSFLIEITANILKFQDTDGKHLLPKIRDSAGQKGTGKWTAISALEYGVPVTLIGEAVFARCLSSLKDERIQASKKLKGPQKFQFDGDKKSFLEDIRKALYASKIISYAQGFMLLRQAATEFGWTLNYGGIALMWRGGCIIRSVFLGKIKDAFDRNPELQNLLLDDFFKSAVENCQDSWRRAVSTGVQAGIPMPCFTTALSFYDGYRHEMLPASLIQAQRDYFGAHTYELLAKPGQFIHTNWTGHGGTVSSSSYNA

Values without a mark were called inactive. The source made the active and inactive calls.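 Rule for the calls, unless noted: active = at least 20% inhibition of 6-phosphogluconate dehydrogenase activity; inactive = the rest.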

In general, inhibition refers to the drop in the measured response relative to a control, in per cent. For `O=C(c1ccc(F)cc1)C1CCN(CCn2c(=O)[nH]c3ccccc3c2=O)CC1`, the insulin secretion stimulation in assay [1] was 2.5%. Further, in assay [2], the viability decrease is 19.4%. The tube area decrease in assay [3] is -2.2% (active). The GLP1 secretion stimulation in assay [4] was 2.6%. Also, the inhibition of viability in assay [5] was 52.6% (active). The viability decrease (inhibition) is 19.5% in assay [6] and 16.9% in assay [7]. Moreover, the inhibition in assay [8] was 8.02%.
Regarding `NC(N)=N/N=C/c1c(Cl)cccc1Cl`, the insulin secretion stimulation in assay [1] was -0.5%. Besides, the viability decrease in assay [2] was 60% (active). For the same compound, the tube area decrease in assay [3] was 18.2%. In addition, the GLP1 secretion stimulation in assay [4] is 2.1%. Also, in assay [5], the inhibition of viability was 80.7% (active). Moreover, the viability decrease (inhibition) in assay [6] was 99.6% (active); in assay [7], 45.4%. The inhibition in assay [8] is 14%.
On to `Cc1ccccc1OCC(O)CO` (stereo unspecified), for which the insulin secretion stimulation in assay [1] was -1.2%. For the same compound, in assay [2], the viability decrease was -10.2%. Besides, in assay [3], the tube area decrease was -4.1%. Also, the GLP1 secretion stimulation in assay [4] was -0.8%. Moreover, the inhibition of viability in assay [5] is -20.4%. Moreover, the viability decrease (inhibition) in assay [6] is 0.7%; in assay [7], -25.4%. For the same compound, in assay [8], the inhibition is 7.3%.
As for `O=C(O)[C@@H]1[C@H]2C[C@H]3c4[nH]c5ccccc5c4CCN3C[C@@H]2CC[C@@H]1O`, the insulin secretion stimulation in assay [1] is -0.3%. Besides, the viability decrease in assay [2] is -25.2%. In assay [3], the tube area decrease was 9.1%. Further, the GLP1 secretion stimulation in assay [4] was 0.3%. Further, in assay [5], the inhibition of viability was -4.53%. For the same compound, the viability decrease (inhibition) was 13% in assay [6] and -18.9% in assay [7]. For the same compound, the inhibition in assay [8] is 2.44%.
In the case of `CC1=NN(c2ccccc2)C(=O)C1`, in assay [1], the insulin secretion stimulation was -2.2%. Moreover, the viability decrease in assay [2] is 10.2%. Moreover, the tube area decrease in assay [3] was 6.7%. Besides, the GLP1 secretion stimulation in assay [4] was 3.5%. In addition, in assay [5], the inhibition of viability is 2.1%. The viability decrease (inhibition) was 33.2% in assay [6] and 12.2% in assay [7]. Also, the inhibition in assay [8] is 13.6%.
On to `CC(NCCC(c1ccccc1)c1ccccc1)c1ccccc1` (stereo unspecified), for which the insulin secretion stimulation in assay [1] was 4.5%. For the same compound, in assay [2], the viability decrease was 99.5% (active). Further, the tube area decrease in assay [3] was 15.4%. In addition, the GLP1 secretion stimulation in assay [4] is -2.1%. Also, the inhibition of viability in assay [5] was 99.3% (active). Besides, the viability decrease (inhibition) in assay [6] is 102% (active); in assay [7], 89% (active). In addition, the inhibition in assay [8] was 4.5%.
Consider `NC[C@H]1O[C@H](O[C@H]2[C@H](O)[C@@H](O[C@H]3O[C@H](CO)[C@@H](O)[C@H](N)[C@H]3O)[C@H](N)C[C@@H]2N)[C@H](N)[C@@H](O)[C@@H]1O`, for which the insulin secretion stimulation in assay [1] was -0.7%. The viability decrease in assay [2] is -7.8%. In addition, the tube area decrease in assay [3] was -8.4%. Besides, the GLP1 secretion stimulation in assay [4] is 1.5%. For the same compound, the inhibition of viability in assay [5] is 9.9%. Further, the viability decrease (inhibition) in assay [6] is 6.5%; in assay [7], -1.7%. For the same compound, the inhibition in assay [8] was 5.79%.
As for `CC(Cc1cccc(C(F)(F)F)c1)NCCOC(=O)c1ccccc1` (stereo unspecified), in assay [1], the insulin secretion stimulation was 3%. Further, the viability decrease in assay [2] is -38.7%. In addition, the tube area decrease in assay [3] was 0.6%. The GLP1 secretion stimulation in assay [4] was 2.6%. Further, in assay [5], the inhibition of viability was 18.1%. The viability decrease (inhibition) is 51.4% (active) in assay [6] and 28.7% in assay [7]. The inhibition in assay [8] was 16.1%.
For the compound `CC(=O)Oc1c(C)c(C)c2c(c1C)CC[C@@](C)(CCC[C@H](C)CCC[C@H](C)CCCC(C)C)O2`, the insulin secretion stimulation in assay [1] was 0.3%. Also, in assay [2], the viability decrease is -9.9%. In addition, in assay [3], the tube area decrease was -15.2%. Also, in assay [4], the GLP1 secretion stimulation was 1.2%. Further, the inhibition of viability in assay [5] was 1.13%. For the same compound, the viability decrease (inhibition) in assay [6] is -13.6%; in assay [7], -19.7%. Moreover, the inhibition in assay [8] is 14%.
For the compound `Cc1cc(N)c2ccccc2[n+]1CCCCCCCCCC[n+]1c(C)cc(N)c2ccccc21`, in assay [1], the insulin secretion stimulation was -0.4%. The viability decrease in assay [2] is 85.5% (active). In assay [3], the tube area decrease is 106% (active). In addition, the GLP1 secretion stimulation in assay [4] was -0.6%. In assay [5], the inhibition of viability was 74.9% (active). The viability decrease (inhibition) was 83% (active) in assay [6] and 85.1% (active) in assay [7]. The inhibition in assay [8] is 4.29%.
Consider `O=C(N[C@H](CO)[C@H](O)c1ccc([N+](=O)[O-])cc1)C(Cl)Cl`, for which the insulin secretion stimulation in assay [1] is 1.8%. Further, in assay [2], the viability decrease is -11.1%. Moreover, the tube area decrease in assay [3] is 12.5%. Besides, in assay [4], the GLP1 secretion stimulation was -4.2%. Also, the inhibition of viability in assay [5] is -1.7%. Also, the viability decrease (inhibition) in assay [6] is -0.7%; in assay [7] it was -7%. Further, the inhibition in assay [8] was 15.5%.
`COc1ccc(-c2cc(C(F)F)nn2-c2ccc(S(N)(=O)=O)cc2)cc1F`: the insulin secretion stimulation in assay [1] is -0.6%. Moreover, the viability decrease in assay [2] was -65.6%. Besides, the tube area decrease in assay [3] was 10.3%. For the same compound, the GLP1 secretion stimulation in assay [4] was 5.7%. Besides, the inhibition of viability in assay [5] is 22.3%. Besides, the viability decrease (inhibition) in assay [6] is 6.3%; in assay [7], 1.8%. Further, the inhibition in assay [8] is -12.8%.
On to `Cc1cc(C)cc(OCC2CNC(=O)O2)c1` (stereo unspecified), for which, in assay [1], the insulin secretion stimulation is -0.5%. Further, the viability decrease in assay [2] was 4.3%. Moreover, in assay [3], the tube area decrease was 12.5%. The GLP1 secretion stimulation in assay [4] was -1.5%. The inhibition of viability in assay [5] was 3.1%. Further, the viability decrease (inhibition) in assay [6] is 13.1%; in assay [7], 6%. The inhibition in assay [8] is 3.16%.
On to `NC(=O)c1ccc([N+](=O)[O-])cc1Cl`, for which the insulin secretion stimulation in assay [1] was -2.1%. Further, the viability decrease in assay [2] was -0.35%. Besides, the tube area decrease in assay [3] was -35.4%. For the same compound, the GLP1 secretion stimulation in assay [4] was 0%. In addition, in assay [5], the inhibition of viability was 42.7%. The viability decrease (inhibition) in assay [6] was 32.9%; in assay [7], 3.8%. The inhibition in assay [8] is 10.9%.
Regarding `CC(=O)Oc1cccc2c1C(=O)c1c(OC(C)=O)cc(C(=O)O)cc1C2=O`, the insulin secretion stimulation in assay [1] is 1.8%. In addition, in assay [2], the viability decrease is 106% (active). For the same compound, in assay [3], the tube area decrease was 6.3% (active). For the same compound, the GLP1 secretion stimulation in assay [4] was -2%. In addition, in assay [5], the inhibition of viability was 100% (active). In addition, the viability decrease (inhibition) was 59.1% (active) in assay [6] and 64.3% (active) in assay [7]. The inhibition in assay [8] is -1.78%.
With `Nc1ccc(C(=O)O)cc1`, the insulin secretion stimulation in assay [1] is -1%. Moreover, in assay [2], the viability decrease is 2.35%. In addition, in assay [3], the tube area decrease is -16.4%. Further, the GLP1 secretion stimulation in assay [4] is 0.8%. For the same compound, the inhibition of viability in assay [5] is -6.1%. The viability decrease (inhibition) in assay [6] is 13.3%; in assay [7] it was -4.7%. Besides, the inhibition in assay [8] was 6.16%.
With `CCN(CCCCOC(=O)c1ccc(OC)c(OC)c1)C(C)Cc1ccc(OC)cc1` (stereo unspecified), the insulin secretion stimulation in assay [1] was 49.6% (active). For the same compound, the viability decrease in assay [2] is -125%. Besides, the tube area decrease in assay [3] was 23.2%. The GLP1 secretion stimulation in assay [4] is 0.3%. Besides, the inhibition of viability in assay [5] was 26.7%. Also, the viability decrease (inhibition) in assay [6] is 20%; in assay [7], 8%. Besides, the inhibition in assay [8] is -12.1%.
